Shown is part of a subset that was picked to be rich in hits.
RBX1-CUL1 inh – blocks human RBX1-Cullin-1 di-ubiquitin formation | in vitro K48 di-Ub FRET, acceptor:donor ratio, 45 min | inhibition, % at 10 µM | hit rate 0.6% among 140,000 | AID 1347404; in the data active means inhibition above about 25%
Target sequence (P62877 whole entry, looked up): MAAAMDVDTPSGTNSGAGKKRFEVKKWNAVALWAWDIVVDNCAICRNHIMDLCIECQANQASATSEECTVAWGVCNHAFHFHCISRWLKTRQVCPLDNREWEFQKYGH
Target sequence (Q13616 whole entry, looked up): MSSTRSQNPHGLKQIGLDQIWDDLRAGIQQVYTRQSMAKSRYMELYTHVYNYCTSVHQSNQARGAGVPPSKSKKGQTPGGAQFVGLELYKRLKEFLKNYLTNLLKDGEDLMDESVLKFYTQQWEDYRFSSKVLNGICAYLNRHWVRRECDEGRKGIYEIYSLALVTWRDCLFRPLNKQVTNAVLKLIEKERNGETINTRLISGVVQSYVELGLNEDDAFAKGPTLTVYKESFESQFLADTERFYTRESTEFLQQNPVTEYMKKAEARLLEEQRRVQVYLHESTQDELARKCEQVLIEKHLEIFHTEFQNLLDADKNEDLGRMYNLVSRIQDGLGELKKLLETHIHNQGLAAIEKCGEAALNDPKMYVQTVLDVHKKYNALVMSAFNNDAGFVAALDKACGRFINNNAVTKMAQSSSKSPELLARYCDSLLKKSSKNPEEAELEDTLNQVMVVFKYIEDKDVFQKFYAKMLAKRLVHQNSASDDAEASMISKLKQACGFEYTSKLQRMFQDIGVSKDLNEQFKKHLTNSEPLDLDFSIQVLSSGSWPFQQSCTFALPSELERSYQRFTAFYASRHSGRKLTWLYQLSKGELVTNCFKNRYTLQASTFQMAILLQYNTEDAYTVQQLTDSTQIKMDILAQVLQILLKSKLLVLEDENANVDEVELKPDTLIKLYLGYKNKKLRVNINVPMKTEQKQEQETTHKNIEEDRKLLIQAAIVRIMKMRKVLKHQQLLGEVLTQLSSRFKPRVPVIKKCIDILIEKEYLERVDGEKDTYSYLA
Active calls of the source: *.

SMILES | RBX1-CUL1 inh
N#Cc1c(N)[n+]([O-])c2cc(NCCO)c(F)cc2[n+]1[O-] | 28.0*
Cc1ccc(C(C)C)c(OCC(=O)Nc2ccccc2F)c1 | -4.8
O=C1NC(=O)C(=Cc2cc(O)c(O)c(Br)c2)C(=O)N1 | 49.3*
CCSC1=N/C(=C\c2ccc(C(=O)O)cc2)C(=O)S1 | 3.4
CC(C)(CO)NCc1ccc(Cl)cc1 | 0.8
O=C1CC(CSc2nc3ccccc3[nH]2)=NC(=O)N1 | 10.5
CC(C)Oc1c(-c2ccc(F)cc2)c(=O)c1=O | -8.8
CCOc1ccc(S(=O)(=O)N2CCOCC2)cc1 | -6.9
O=C(O)c1ccc(N2C(=O)/C(=C/c3ccc4c(c3)OCO4)SC2=S)cc1 | 26.1*
Cc1ccc2nc(C(F)(F)S(=O)(=O)O)[nH]c2c1 | 5.0
CCOC1=Nc2cccc3cccc1c23 | 5.0
Cc1csc(CNC(=O)CC(c2cccc(O)c2)c2cccc(Cl)c2)n1 (centres undefined) | 4.7
COc1ccc2c(c1)C=C1C(=CC(=Nc3ccc(Br)cc3)CC1(C)C)O2 | 54.4*
Cc1ccc(SCc2cc3c(cc2Br)OCO3)cc1 | 2.3
COc1cccc(-c2[nH]c3c(c2-c2c(-n4cccc4)n(C)c(=O)[nH]c2=O)c(=O)[nH]c(=O)n3C)c1 | 3.0
Cc1cccc(C)c1NS(=O)(=O)c1ccc2ccccc2c1 | 8.2
O=C1NC(=Nc2ccc(F)cc2)S/C1=C\c1ccc(OCc2cccc(C(=O)O)c2)cc1 | 14.1
S=c1[nH]nc(-c2ccccc2)n1/N=C/c1cc(Br)c(I)o1 | -6.3
O=C1CSC(=Nc2nc(-c3ccccc3)c(-c3ccccc3)s2)N1 | -0.8
COC(=O)c1ccc(C(=O)Nc2ccc(-c3nc4cc(NC(=O)c5ccc(C(=O)OC)cc5)ccc4o3)cc2)cc1 | 12.7
CCO[C@H]1[C@H](NC(=O)c2cccnc2)c2ccccc2C12CCN(C(=O)Cc1nonc1C)CC2 | -0.8
Cc1cccc(NC(=O)COc2ccc(Br)cc2C=C2C(=O)NC(=S)NC2=O)c1 | -0.4
COCCn1c(-c2ccccn2)nc2cc(NC(C)=O)cc(C(=O)N(Cc3ccccc3)CC3CC3)c21 | -9.7
CCc1cc2c(cc1OC(C)=O)C(=O)c1ccccc1C2=O | 10.1
Cc1cccc(NC(=O)C2CCN(C(=O)c3ccccc3F)CC2)c1C | 6.0
SMILES | RBX1-CUL1 inh
CS(=O)(=O)Nc1cccc(C(=O)NC2CCCCCCC2)c1 | 6.8
Cc1ccc(N2C(=O)CSC23C(=O)Nc2ccc(C)cc23)cc1 (centres undefined) | 94.3*
COC(=O)C1[C@@H](c2ccccc2)[C@H]1c1ccccc1 (some centres undefined) | 1.2
COc1ccc(C(=O)NC(=S)Nc2cc(Cl)c(Cl)cc2Cl)cc1 | -8.5
Fc1ccccc1C1Nc2ccc3ccccc3c2C2C=CCC21 (centres undefined) | -7.2
O=C(CN1C(=O)S/C(=C\c2cccn2-c2cccc(C(=O)O)c2)C1=O)Nc1ccc(Cl)cc1 | 48.5*
NN1C(=O)/C(=C\c2ccc(O)cc2)SC1=S | 6.7
Cc1ccc(NS(=O)(=O)c2ccccc2C)cc1OS(=O)(=O)c1ccccc1C | -0.6
CCCCC1(C)OC(=O)C(=Cc2ccc(-c3cc(C(=O)O)ccc3Cl)o2)C(=O)O1 (centres undefined) | 85.0*
O=C1NN(c2ccccc2)C(=O)/C1=C/c1ccc(OCc2ccccc2)cc1 | -12.7
COc1ccc(CC(O)c2ccc(OC)c(OC)c2)cc1 (centres undefined) | 2.3
CCOC(=O)c1c(N=CN(C)C)c2c(n1Cc1ccccc1)CC(C)(C)CC2=O | -5.2
Cn1c(-c2ccc(F)cc2)c[n+]2cc(Cl)ccc12 | -1.1
COCc1cc(C2c3c(n[nH]c3C)OC(=N)C2C#N)ccc1OC (centres undefined) | -3.8
CCOc1ccc(-n2c(SCC(=O)Nc3ccccc3C)nnc2-c2ccc(Cl)cc2)cc1 | -3.0
C=CC[C@@H]1CC=C[C@@H](c2ccccc2)N1C(=O)CCC1(Cc2ccc(SC)cc2)CCC(=O)N1 (some centres undefined) | 2.3
COc1ccc(O)c(CN2CCC(C(Cc3ccccc3F)N(C)Cc3cn(C)nc3C)CC2)c1 (centres undefined) | 2.2
O=C1ON=C(c2ccccc2)/C1=C/c1ccc(Br)s1 | -5.4
CC1CCCC/C1=N\Nc1ccc(C(=O)Nc2ccccc2)cc1[N+](=O)[O-] (centres undefined) | -1.2
CC(NC(=O)c1ccccc1F)c1ccccc1 (centres undefined) | -11.9
CN(C(=O)c1cc2nc(-c3ccc4c(c3)OCO4)cc(C(F)(F)F)n2n1)c1ccc(OC(F)(F)Cl)cc1 | 5.8
CCOc1cc(-c2ccc(O)cc2)cc(=O)c2c(C)oc(C)c12 | -17.6
COc1cc(NC(=O)c2ccc(NC(=O)C(C)C)cc2)c(OC)cc1Cl | 3.2
COc1cccc(Cn2nnc3c2C(=O)c2ccccc2C3=O)c1 | -0.8
O=C1C(C=Nc2cccc(F)c2)C(=O)N(C2CCCCC2)C(=O)N1C1CCCCC1 | 5.7
SMILES | RBX1-CUL1 inh
COc1ccc(-c2noc(-c3ccc(N4CCC(O)CC4)nc3)n2)cc1 | 11.2
O=C(OCc1ccc(Cl)cc1)c1ccccc1N1C(=O)c2ccccc2C1=O | 2.8
O=C(Nc1ccc(OCC(=O)N2CCOCC2)cc1)c1ccc2c(c1)OCO2 | 2.1
CC(=O)c1coc2c1C(=O)c1ccccc1C2=O | 33.8*
Cc1ccc(Cn2nnc3c2C(=O)c2ccccc2C3=O)cc1 | 65.3*
COc1cc(/C=C2\C(=O)NN(c3ccccc3)C2=O)cc(Br)c1OCc1ccc(C)cc1 | 8.1
O=C1c2ccccc2-c2c1c(O)c(O)c(-c1ccccc1)c2-c1ccccc1 | 102.1*
CC(=O)C(C(C)=O)C1=CC(=O)C(=O)c2ccccc21 | 102.7*
CC1=NN(c2ccc(S(N)(=O)=O)cc2)C(=O)/C1=C\c1ccc(N(C)C)cc1 | 6.7
CN(CC1CCCCO1)C(=O)CCC1(Cc2ccc3ccccc3c2)CCC(=O)N1 (centres undefined) | -2.9
CCOC(=O)C1C=Nc2c(N=Nc3ccccc3)c(=O)[nH]n2C1=N (centres undefined) | -9.8
Cc1csc(SCC(=O)Nc2ccc(Br)cn2)n1 | -4.9
CCOc1c(Cl)cc(CNc2ccc(N3CCCC3)cc2)cc1OC | 67.8*
CCOc1ccc(N2C(=O)CC(N3CCC4(CC3)OCCO4)C2=O)cc1 (centres undefined) | -0.7
CC(=O)Oc1ccc2c(Br)cccc2c1 | -2.3
CC(=C/c1ccccc1)/C=C1\SC(=S)N(C(C(=O)O)c2ccccc2)C1=O (centres undefined) | 104.6*
COc1cccc(/C=N/NC(N)=S)c1OS(=O)(=O)c1ccc(C)cc1 | 0.6
COc1cc(/C=C2/C(=O)NN(c3ccc(I)cc3)C2=O)cc(Br)c1OC(C)=O | 3.4
CCOC(=O)c1c(NC(=O)Cc2ccc(F)cc2)sc2c1CCC(C(C)(C)C)C2 (centres undefined) | 5.4
N#CC1C(=N)Oc2cc(O)c(C=Nc3cccc(F)c3)cc2C1c1ccco1 (centres undefined) | 47.8*
CCCCCCCCN1C(=O)C(C=Nc2ccc3c(c2)Cc2ccccc2C3(C)C)C(=O)N(CCCC)C1=O (centres undefined) | 4.7
N#CC1(C#N)C(C(=O)c2ccc(Br)cc2)C12CCCCC2 (centres undefined) | -0.6
N=C(CC(=O)/C=C/c1ccco1)C(F)(F)F | 9.3
Cc1cccc(CNC(=O)C2CCCN(C3CCN(Cc4ccccc4)CC3)C2)n1 (centres undefined) | -1.9
Clc1ccc(-c2nnc(/C=C/c3ccco3)o2)c(Cl)c1 | 12.2
O=C1/C(=C/c2ccco2)SC(=S)N1c1ccccc1Br | -4.1
COc1ccc(C2(c3ccccc3)ON=C(c3ccccc3)S2)cc1OC (centres undefined) | 7.8
CC1(N2CCOCC2)C(=O)c2ccccc2C1=O | -0.2
O=c1cc(C2CCNCC2)nc(CC2CCCO2)[nH]1 (centres undefined) | 11.9
Cc1nnc(SCC(=O)N2CCN(c3ccccc3)CC2)n1N | -2.9
